From PubChem BioAssay AID1626 (SRMLSC, 2009)
Out of some 220,000 compounds screened, about 2,000 (0.91%) were called active. Roughly 2% stayed inconclusive and do not appear here. Cut-off read from the data, not from the text of the source: inconclusive = inhibition above about 80% without an active follow-up result; inactive = below that; test concentration not stated here. Not all results are given here. Results with a measured potency or affinity are listed apart.

Experiment: M. tuberculosis H37Rv growth inhibitors, H37Rv strain (AID 1626);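 note: bacteria incubated seven days before Alamar blue readout; 0% = bacteria only wells and 100% = bacteria with antibiotic wells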
Details: stronger effect = higher value, concentration not given here

Row | SMILES | inhibition
1 | CCO[C@@H]1OC(C(=O)O)=C[C@H](C2CCCCC2)[C@H]1CCCO | 6.74% (inactive)
2 | CCCCOC(=O)Nc1ccc(C(=O)OC)cc1 | -7.29% (inactive)
3 | CCCCOC(=O)Nc1cccc(C(=O)OCC)c1 | 4% (inactive)
4 | CCCOC(=O)c1ccc(NC(=O)c2cc(OC)c(OC)c(OC)c2Br)cc1 | -1.63% (inactive)
5 | CCOC(=O)c1ccc(NC(=O)c2cc(OC)c(OC)c(OC)c2Br)cc1 | 30.9% (inactive)
6 | CCN(CC)c1ccc(NC(=O)c2ccc(Br)o2)cc1 | -1.94% (inactive)
7 | COc1ccc(NC(=O)c2ccc(Br)o2)cc1 | -11.7% (inactive)
8 | CCOC(=O)NCCOC(=O)Nc1ccc(Cl)cc1 | 2.79% (inactive)
9 | CCCCOC(=O)Nc1ccc(C(N)=O)cc1 | -2.7% (inactive)
10 | O=C1CCC2c3ccc4ccccc4c3CCN12 (stereo not given) | -9.72% (inactive)
11 | O=C(O)c1ccccc1C(=O)NCc1cccnc1 | -5.59% (inactive)
12 | COc1ccc(-n2c(C)nc3sc4c(c3c2=O)CCC4)cc1 | -4.02% (inactive)
13 | COc1ccc(-n2c(NN)nc3sc4c(c3c2=O)CCCC4)cc1 | 9.05% (inactive)
14 | CNC(C)C#Cc1ccc2c(=O)c3cc(C)c(C)cc3oc2c1 (stereo not given) | -0.56% (inactive)
15 | Cn1nc(C(=O)OCC(=O)Nc2ccc(S(N)(=O)=O)cc2)c2ccccc2c1=O | 4.62% (inactive)
16 | COc1ccc(CCNC(=O)CSCc2ccc(F)cc2)cc1OC | -4.44% (inactive)
17 | Cc1ccccc1OC(=O)CCC(=O)OCCCC(F)(F)C(F)(F)F | -4.35% (inactive)
18 | c1ccc2c(c1)CC(N1CCCCC1)c1ccccc1N2 (stereo not given) | -6.95% (inactive)
19 | COCCCN1CCN(C2Cc3ccccc3Sc3ccc(Cl)cc32)CC1 (stereo not given) | 54.7% (inactive)
20 | CCc1nnc(NC(=O)CSc2nc3cc4c(cc3cc2CC)OCCO4)s1 | 7.01% (inactive)
21 | Cn1c(CN2CCOCC2)nnc1SCC(N)=O | 7.64% (inactive)
22 | O=C(NCCSCc1c(F)cccc1Cl)c1ccc(CN2CCOCC2)cc1 | 0.75% (inactive)
23 | CC1CCN(S(=O)(=O)N2CCC(C(=O)O)CC2)CC1 | -4.2% (inactive)
24 | C=CCNC(=O)NC(=O)CSc1nnc(C(F)(F)F)n1C | -4.51% (inactive)
25 | CCCCCCc1ccc(OCC(=O)O)cc1OCC(=O)O | -14.7% (inactive)

Row | SMILES | inhibition
26 | CCCc1cc(=O)oc2cc(OCC(=O)OC)cc(OCC(=O)OC)c12 | 6.75% (inactive)
27 | Cn1c2ccc(F)cc2c2ncn(CC3CCCO3)c(=O)c21 (stereo not given) | -14% (inactive)
28 | CCCCCn1c(=O)c(C(=O)NCc2ccncc2)c(O)c2ccccc21 | 41.4% (inactive)
29 | CCCCn1c(=O)c(C(=O)NCc2ccncc2)c(O)c2ccccc21 | -0.26% (inactive)
30 | CCCn1c(=O)c(C(=O)NCc2cccnc2)c(O)c2ccccc21 | -5.34% (inactive)
31 | CC(C)Cn1c(=O)c(C(=O)Nc2cnccn2)c(O)c2ccccc21 | -13.3% (inactive)
32 | O=C(/C=C/c1ccco1)NC(=S)Nc1ccccn1 | 2.96% (inactive)
33 | COc1ccc(S(=O)(=O)N(C)C2CCN(C)CC2)cc1 | -0.56% (inactive)
34 | CC(=O)c1ccc(C(=O)N2CCC(CO)(Cc3cccc(C(F)(F)F)c3)CC2)cc1 | -0.21% (inactive)
35 | CC1=C(C(=O)NC2CCC(C)CC2)C2(CCC(C)CC2)OC1=O (stereo not given) | 3.77% (inactive)
36 | CCc1ccc(/C=C/C(=O)c2c(C)cc(C)[nH]c2=O)cc1 | 8.7% (inactive)
37 | Cc1ccc(/C=C/C(=O)c2ccccc2O)cc1 | 11.9% (inactive)
38 | O=C(c1ccccc1)C1C(=O)c2ccccc2C1=O | -2.43% (inactive)
39 | CCc1ccc(/C=C/C(=O)c2ccc(S(=O)(=O)N(C)C)cc2)cc1 | 6.7% (inactive)
40 | COC(=O)C1C(=O)C(C(=O)/C=C/c2ccccc2)C(=O)CC1(C)C (stereo not given) | -2.58% (inactive)
41 | Cc1ccc(C(=O)C2C(=O)c3ccccc3C2=O)cc1 | 39.5% (inactive)
42 | CNc1nc(-c2ccc3c(c2)CCN3C(=O)c2ccccc2F)cs1 | 0.06% (inactive)
43 | CC(C)(C)NC(=O)CN(C(=O)CSc1nnc(COc2ccccc2)o1)c1cccc(F)c1 | 4.71% (inactive)
44 | CC(C)OP(=O)(OC(C)C)C(NCc1ccccc1)c1ccccc1 (stereo not given) | 4.8% (inactive)
45 | COC(=O)c1c(-c2ccccc2)noc1C | -2.56% (inactive)
46 | COc1ccc(/C=N/NC(=O)Nc2nonc2N)cc1 | -4.3% (inactive)
47 | OCCCNCc1cccc2ccccc12 | 3.9% (inactive)
48 | O=C(Nc1ccccc1Cl)c1csc(-c2cccnc2)n1 | 2.6% (inactive)
49 | Cc1[nH]c(C)c2c(=O)n(-c3ccccc3)ncc12 | 3.67% (inactive)
50 | CCSc1cc(N2CCCC2)nc(-c2ccc(C)cc2)n1 | 3.04% (inactive)

Row | SMILES | inhibition
51 | CCCSc1cc(N2CCCC2)nc(-c2ccccc2)n1 | 6.61% (inactive)
52 | CC(C)(CC(=O)O)CC(=O)NNc1ncccc1C#N | 9.47% (inactive)
53 | CCOc1ccc(/C=N/N(C)c2ccccc2)cc1OC | 33.5% (inactive)
54 | O=C(O)C1CCCCC1C(=O)Nc1ccc(F)c(F)c1 (stereo not given) | 0.5% (inactive)
55 | Cc1ccc(NC(=O)C2CCCCC2C(=O)O)cc1C (stereo not given) | 1.55% (inactive)
56 | COc1cc(/C=N/NC(N)=O)ccc1OCC(=O)N1C(C)CCCC1C (stereo not given) | -1.38% (inactive)
57 | Cc1sc(N)c(C(=O)c2ccccc2)c1C | -10.3% (inactive)
58 | O=C(c1ccccc1)c1cc2ccccc2o1 | 1.99% (inactive)
59 | CN(C)/C=N/c1ncc(C(=O)c2ccccc2)s1 | -11.7% (inactive)
60 | Nc1nc(Nc2ccccc2)sc1C(=O)c1ccccc1 | 36.1% (inactive)
61 | COC(=O)CCCC1=CC2=C(c3ccccc3)C(=O)C(C)(OC(=O)C3CCCC3)C(=O)C2=CN1CCc1c[nH]c2ccccc12 (stereo not given) | 0.18% (inactive)
62 | COc1ccc(-n2c(C)cc(C(=O)Cn3nnc4ccccc4c3=O)c2C)cc1 | -8.34% (inactive)
63 | Cc1ccc(CN(c2ccc(C(=O)N3CCc4ccccc4C3)cc2)S(C)(=O)=O)cc1 | 6.8% (inactive)
64 | N#Cc1ccccc1Cn1cc(C(=O)c2cccs2)c2ccccc21 | 7.78% (inactive)
65 | Nc1nc(Nc2cccc(F)c2)nc(NCCO)c1[N+](=O)[O-] | 7.19% (inactive)
66 | CC1CCC(C(C)C)C(OC(=O)Cn2nnc3c(cnn3-c3ccccc3)c2=O)C1 (stereo not given) | 1.77% (inactive)
67 | CC1CCC(C(C)C)C(OC(=O)CSc2nccc(=O)[nH]2)C1 (stereo not given) | -8.76% (inactive)
68 | CC1CCC(C(C)C)C(OC(=O)COC(=O)c2ccccc2N)C1 (stereo not given) | 6.07% (inactive)
69 | CC1CCC(C(C)C)C(OC(=O)COC(=O)c2ccc(=O)[nH]c2)C1 (stereo not given) | -0.66% (inactive)
70 | CC1CCC(C(C)C)C(OC(=O)COC(=O)c2cccn2C)C1 (stereo not given) | -6.06% (inactive)
71 | CC1CCC(C(C)C)C(OC(=O)COC(=O)c2ccc(N)cc2)C1 (stereo not given) | 68.7% (inactive)
72 | CCOc1ccc(CCNC(=O)Cn2cccc2C(=O)c2ccccc2C)cc1OCC | 4.18% (inactive)
73 | Cc1c(-c2n[nH]c(=S)n2-c2ccc(Br)cc2)nnn1-c1ccc(Cl)cc1 | 4.27% (inactive)
74 | CCOC(CNc1c([N+](=O)[O-])c(=O)n(C)c(=O)n1C)OCC | 3.27% (inactive)
75 | Cc1ccccc1NC(=O)OCc1cccnc1Sc1ccc(Cl)cc1 | 0.86% (inactive)

Row | SMILES | inhibition
76 | Cn1c(SCC(=O)O)nc2ccccc2c1=O | 3.07% (inactive)
77 | CN1C(=O)C(=Cc2ccc(Sc3ccccc3)o2)C(=O)N(C)C1=O | 41% (inactive)
78 | Cc1ccc(Sc2ccc(/C=C3/C(=O)NN(c4ccccc4)C3=O)o2)cc1 | 75.7% (inactive)
79 | CCCCc1nnc(NC(=O)CN2C(=O)c3ccccc3C2=O)s1 | 0.96% (inactive)
80 | CCOC(=O)COc1ccc(S(=O)(=O)N2CCN(c3ccc(F)cc3)CC2)cc1 | 8.22% (inactive)
81 | CN1CCN(C(=O)/C(=C\c2cccc([N+](=O)[O-])c2)NC(=O)c2cccs2)CC1 | -3.33% (inactive)
82 | O=C(NC1CCCCC1)C(c1ccc2ncccc2c1)N(Cc1ccc2c(c1)OCO2)C(=O)c1cccs1 (stereo not given) | 8.94% (inactive)
83 | O=C(NC1CCCCC1)C(c1ccc2ncccc2c1)N(Cc1ccco1)C(=O)c1ccc2c(c1)OCCO2 (stereo not given) | 13.5% (inactive)
84 | O=C(NC1CCCCC1)C(c1ccc2ncccc2c1)N(Cc1ccccc1)C(=O)c1cccs1 (stereo not given) | 40.5% (inactive)
85 | COc1ccc(CN(C(=O)c2ccc3c(c2)OCCO3)C(C(=O)NC2CCCCC2)c2ccc3ncccc3c2)cc1 (stereo not given) | 67.9% (inactive)
86 | Cn1c(SCC(=O)N/N=C/c2cccnc2)nnc1-c1ccccc1 | -5.36% (inactive)
87 | Cc1ccc(C(=O)OCC(=O)NC(C)C)cc1S(=O)(=O)N1CCOCC1 | -1.79% (inactive)
88 | CN(Cc1ccccc1)S(=O)(=O)c1ccc(NC(=S)NC(=O)C(C)(C)C)cc1 | 9.18% (inactive)
89 | COc1cc(CN2CCCC(C(=O)c3ccc4c5c(cccc35)CC4)C2)cc(OC)c1O (stereo not given) | -1.67% (inactive)
90 | CC(C)c1[nH]nc2c1C(c1ccco1)C(C#N)=C(N)O2 (stereo not given) | -5.64% (inactive)
91 | O=C1CC(C(=O)O)C2(CCCC2)O1 (stereo not given) | 9.23% (inactive)
92 | Cc1ccc(N(CC(=O)NC2CCCC2)C(=O)CCCC(=O)Nc2ccccn2)cc1C | 10% (inactive)
93 | COc1ccccc1Sc1nc(-c2ccccc2)ncc1OC | -2.36% (inactive)
94 | Clc1ccccc1Sc1ccc(-c2ccccn2)s1 | -5.02% (inactive)
95 | COc1cnc(-c2ccccn2)nc1NC(C)C | 75.4% (inactive)
96 | O=C(O)c1cnc(-c2ccccc2)nc1Sc1ccccc1Cl | 1.01% (inactive)
97 | CC12CN3CC(C)(CN(C1)C3c1cccnc1)C2=O (stereo not given) | -0.26% (inactive)
98 | O=C(NC(=S)NCCN1CCOCC1)c1ccccc1 | -16.1% (inactive)
99 | CCOC(=O)C1CCCN(C(=O)c2ccc([N+](=O)[O-])c(C)c2)C1 (stereo not given) | -2.07% (inactive)
100 | CCOC(=O)C1CCCN(c2cc(NCCCO)c([N+](=O)[O-])c3nonc23)C1 (stereo not given) | 1.76% (inactive)
